Measurements from PubChem BioAssay (NCI).
About 83,000 compounds went through this panel and 20% of them were active in at least one assay; those are over-represented in the sample as a whole.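 Cell lines were cultured in 96-well plates, exposed to a single compound concentration, and assessed for percent growth 48 hours later.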 Calls of active or inactive are those of the source. Rule for the calls: active = growth percent below 10; inactive = the rest.

What was measured:
Test in all cases: NCI-60 one-dose screen, 48 h (100 = growth as untreated, 0 = no growth, -100 = all killed)
Conditions in all cases: 10 µM unless noted
[1] = tested on: NCI-H23 lung
[2] = tested on: NCI-H226 lung
[3] = tested on: NCI-H322M lung
[4] = tested on: HOP-62 NSCLC
[5] = tested on: NCI-H460 lung
[6] = tested on: HOP-92 NSCLC
[7] = tested on: NCI-H522 lung
[8] = tested on: A549/ATCC NSCLC
[9] = tested on: 786-0 renal
[10] = tested on: COLO 205 colon
[11] = tested on: DU-145 prostate
[12] = tested on: K-562 leukemia
[13] = tested on: MALME-3M melanoma
[14] = tested on: MDA-MB-231 breast
[15] = tested on: RXF 393 renal
[16] = tested on: SF-268 CNS
[17] = tested on: SF-295 CNS
[18] = tested on: SF-539 CNS
[19] = tested on: UACC-257 melanoma
[20] = tested on: M14 melanoma

Measured: growth

C[C@H](NC(=O)[C@@H](C)N)[C@H](Oc1ccc2c(cnn2-c2ccc(F)cc2)c1)c1ccc2c(c1)OCCO2
inactive: [1] 83.7% | [2] 83.9% | [3] 75.5% | [4] 50.6% | [7] 24.8% | [8] 39.3% | [9] 56.7% | [11] 55.4% | [14] 42.5% | [15] 62% | [16] 42.5% | [17] 77% | [18] 74% | [19] 63.9%
active: [5] 0.905% | [6] -4.6% | [10] -3.17% | [12] -3.32% | [13] -24.7% | [20] -69.6%

Cc1ccc(-c2nc3nc(-c4ccc(F)cc4)nc(N4CCNCC4)c3o2)cc1
inactive: [1] 94.4% | [2] 116% | [3] 87.7% | [4] 77.6% | [6] 90.8% | [7] 79.8% | [8] 27.2% | [11] 41.7% | [13] 107% | [15] 109% | [16] 96.7% | [17] 91.6% | [19] 105%
active: [5] -84.6% | [9] -92.8% | [10] -78.1% | [12] -53.1% | [14] -29.1% | [18] -72.3% | [20] -70.9%

O=C1CNC(c2ccccc2)C(c2ccccc2)N1 (stereo not given)
inactive: [1] 85.2% | [2] 99.4% | [3] 103% | [4] 121% | [5] 103% | [6] 86.3% | [7] 88.6% | [8] 93.5% | [9] 92.4% | [10] 115% | [11] 102% | [12] 120% | [13] 86.9% | [14] 100% | [15] 98.3% | [16] 110% | [17] 109% | [18] 100% | [19] 102% | [20] 97.4%

C=C1CC[C@@H]2[C@](C)(COC(C)=O)[C@H](OC(C)=O)CC[C@@]2(C)[C@@H]1CC(Sc1ccccc1)C1=CCOC1=O (stereo not given in full)
active: [2] -9.88% | [4] -18.2% | [7] -80.6% | [9] -31.2% | [10] -68.1% | [12] 3.95% | [14] 7.4% | [15] 5.01% | [18] -43.6% | [20] -4.19%
inactive: [1] 24.5% | [3] 67.1% | [5] 21.7% | [6] 24.5% | [8] 26.6% | [11] 16.4% | [13] 16.8% | [16] 11.6% | [17] 65.9% | [19] 29.4%

COc1ccc(C/C(C)=C(/c2ccc(OCCN3CCCCC3)cc2)c2ccc(OC(=O)NCc3ccccc3)cc2)cc1
active: [1] -84.6% | [2] -70% | [3] -81.7% | [4] -89.2% | [5] -90% | [6] -92.7% | [7] -80.9% | [8] -93.4% | [9] -91.6% | [10] -90.4% | [11] -97.2% | [12] -56.3% | [13] -87.3% | [14] -86.9% | [15] -91.4% | [16] -76.6% | [17] -94.8% | [18] -92.5% | [19] -83.2% | [20] -92.3%

COCCn1cc(-c2nc(-c3cc4cccnc4n3CCOC)cs2)c2cc(OC)ccc21
inactive: [1] 61.5% | [2] 63.1% | [3] 39.5% | [4] 74.7% | [5] 40.2% | [6] 47.1% | [7] 16.7% | [8] 46% | [9] 58.5% | [10] 44.3% | [11] 72.4% | [13] 119% | [14] 23.7% | [15] 66.3% | [16] 74.2% | [17] 74.2% | [18] 62.6% | [19] 94.7% | [20] 69.4%
active: [12] 0.391%

COc1cccc([C@H]2c3[nH]c4ccccc4c3C[C@H]3C(=O)N(CCCCCCC(=O)NO)CC(=O)N23)c1
inactive: [1] 66.8% | [2] 88.7% | [3] 80.2% | [4] 68.6% | [5] 72.9% | [7] 25.6% | [8] 94.9% | [9] 87.8% | [10] 60.2% | [11] 76.9% | [12] 27% | [13] 24.3% | [14] 68.7% | [15] 75% | [16] 88.4% | [17] 87.5% | [18] 60.6% | [19] 51.6% | [20] 59.6%
active: [6] -1.94%

CN(Cc1ccc(C(F)(F)F)cc1)CC(O)C(=O)Nc1ccc(Cl)cc1 (stereo not given)
inactive: [2] 51.8% | [3] 42.4% | [5] 18.3% | [8] 19.6% | [13] 12.8% | [14] 26% | [15] 12.9% | [16] 31.9% | [18] 21.9%
active: [1] -50.9% | [4] -37.8% | [6] -0.362% | [7] -51.4% | [9] -48.4% | [10] -68.6% | [11] -51.4% | [12] -36% | [17] -69.5% | [19] 1.78% | [20] -49.8%

N#Cc1c(-c2ccc(Cl)cc2)nc(NN=Cc2cccc(O)c2)nc1N1CCOCC1
inactive: [1] 100% | [2] 92.9% | [3] 86.3% | [4] 87.8% | [5] 77.9% | [6] 63.3% | [7] 74.8% | [8] 72.7% | [9] 64.3% | [10] 85.7% | [11] 63.4% | [12] 45.1% | [13] 104% | [14] 95.9% | [15] 24.1% | [16] 81.9% | [17] 97.1% | [18] 67.8% | [19] 86.5% | [20] 66.6%

Cn1cc(-c2csc(-c3ccc(Cl)cc3)n2)c2cccnc21
active: [1] -49.3% [100 µM] | [2] -14.3% [100 µM] | [3] -8.35% [100 µM] | [4] -53.7% [100 µM] | [5] -16.4% [100 µM] | [6] -69.2% [100 µM] | [7] 9.55% [100 µM] | [8] 9.96% [100 µM] | [9] -61.4% [100 µM] | [10] -65.8% [100 µM] | [11] -70.5% [100 µM] | [12] 3.35% [100 µM] | [13] -9.47% [100 µM] | [14] -46.5% [100 µM] | [15] -7.46% [100 µM] | [16] -33.6% [100 µM] | [17] -20.3% [100 µM] | [18] -63.8% [100 µM] | [19] -35.6% [100 µM] | [20] -62.3% [100 µM]

O=S(=O)(Nc1cc(Br)c(O)c2ccccc12)c1ccc(F)cc1
inactive: [1] 53.1% | [2] 97.5% | [3] 94.9% | [4] 103% | [5] 103% | [6] 47.1% | [7] 77.3% | [8] 102% | [9] 111% | [10] 93.2% | [11] 81.2% | [12] 28.7% | [13] 62.2% | [14] 10.7% | [15] 102% | [16] 79.4% | [17] 95% | [18] 85.1% | [19] 63.4% | [20] 96.7%

N#Cc1cccc(-c2c(-c3ccc4ccccc4c3)oc3ccccc3c2=O)c1
inactive: [1] 60.7% | [2] 71.2% | [3] 64.6% | [4] 41.5% | [5] 17.9% | [6] 51.8% | [7] 10.5% | [8] 34.9% | [9] 35.5% | [10] 36.7% | [11] 77.1% | [12] 11.5% | [13] 48.7% | [14] 55.7% | [15] 81.7% | [16] 65.8% | [17] 34.2% | [18] 43.4% | [19] 58.2%
active: [20] 6.18%

N#C/C(=C\c1ccc(-c2ccc(Cl)cc2)o1)C(=O)Nc1ncc(Cc2ccc(Cl)cc2)s1
inactive: [1] 31.8% | [2] 65% | [3] 22.8% | [6] 94.6% | [7] 46.3% | [9] 42% | [10] 57.2% | [11] 19.6% | [12] 62.2% | [14] 36.7% | [15] 109% | [16] 71.6% | [18] 27.1% | [20] 39.1%
active: [4] -9.27% | [5] -38.3% | [8] -8.3% | [13] 5.36% | [17] 9.09% | [19] -28.3%

CC(=O)[C@@H]1CCC=C2CC[C@]3(C)[C@@H](CC[C@@H]4[C@@]5(C)CCCNC(C)(C)[C@@H]5CC[C@]43C)[C@H]21
active: [1] -58.8% | [3] -42.3% | [4] -63.5% | [5] -34.6% | [6] -32.5% | [7] -74.1% | [8] -78.1% | [9] -89.5% | [10] -81% | [11] -36.8% | [12] -44.6% | [13] -56.1% | [14] -76.5% | [15] -91.9% | [17] -84.7% | [18] 9.45% | [19] -67.4% | [20] -82.1%
inactive: [2] 23.2% | [16] 12.3%

O=C(OCc1ccc2c(Cl)cc(Cl)c(O)c2n1)n1cncn1
inactive: [1] 44.5% | [2] 59.1% | [3] 50.4% | [4] 27.5% | [5] 19.9% | [6] 49.4% | [7] 51.4% | [8] 22.1% | [9] 45.7% | [10] 96.5% | [11] 38.7% | [12] 18.2% | [13] 33% | [14] 59.6% | [15] 45.9% | [16] 24.1% | [17] 20% | [18] 15.7% | [19] 41.2% | [20] 20.4%
